Inconclusive results are not listed. More than one record can exist for a structure, and the calls need not agree. Active and inactive are the calls of the source. Calls come from the whole dose curve; as a rule, active = well fitted curve in the direction sought with a large enough effect; inconclusive = small, poorly fitted or top-dose-only effect, or another doubt; inactive = no such curve, though single readings can be large; an effect the other way counts as inactive or inconclusive.
What was measured:
MCC-13 = test: qHTS assay to identify novel small-molecules to repurpose for Merkel cell carcinoma treatment (AID 1296009); conditions: MCC and control cell lines, CellTiter-Glo viability, 72 h; series mostly up to 46 µM; note: nearly all actives have a fitted effect of over 60% in size
Summary of the method: (§1)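 Cell viability measured by CellTiter-Glo following 72 hr compound treatment at 37 degree celsius, with NPC and MIPE libraries tested in 8- and 11-point concentration series.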

MCC-26 = test: as above; conditions: MCC and control cell lines, CellTiter-Glo viability, 72 h; series mostly up to 46 µM
Summary of the method: as §1

MKL-1 = test: as above; conditions: MCC and control cell lines, CellTiter-Glo viability, 72 h; series mostly up to 46 µM
Summary of the method: as §1

MKL-2 = test: as above; conditions: MCC and control cell lines, CellTiter-Glo viability, 72 h; series mostly up to 46 µM
Summary of the method: as §1

UISO = test: as above; conditions: MCC and control cell lines, CellTiter-Glo viability, 72 h; series mostly up to 46 µM
Summary of the method: as §1

WaGa = test: as above; conditions: MCC and control cell lines, CellTiter-Glo viability, 72 h; series mostly up to 46 µM
Summary of the method: as §1

C33A = test: Primary qHTS to identify gynecologic anti-cancer compounds using libraries of approved drugs and bioactive compounds (AID 1345084); conditions: Gynecologic cancer cell panel viability, ATPlite luminescence, 48 h; series mostly up to 57.5 µM; note: nearly all actives have a fitted effect of over 55% in size
Summary of the method: (§2)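 Cell viability after 48 h drug treatment, ATPlite luminescence readout; five doses.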

CAOV3 = test: as above; conditions: Gynecologic cancer cell panel viability, ATPlite luminescence, 48 h; series mostly up to 57.5 µM
Summary of the method: as §2

CASKI = test: as above; conditions: Gynecologic cancer cell panel viability, ATPlite luminescence, 48 h; series mostly up to 57.5 µM
Summary of the method: as §2

Es-2 = test: as above; conditions: Gynecologic cancer cell panel viability, ATPlite luminescence, 48 h; series mostly up to 57.5 µM
Summary of the method: as §2

HeLa = test: as above; conditions: Gynecologic cancer cell panel viability, ATPlite luminescence, 48 h; series mostly up to 57.5 µM
Summary of the method: as §2

Hek293T = test: as above; conditions: Gynecologic cancer cell panel viability, ATPlite luminescence, 48 h, control line for the selectivity index; series mostly up to 57.5 µM
Summary of the method: as §2

JEG-3 = test: as above; conditions: Gynecologic cancer cell panel viability, ATPlite luminescence, 48 h; series mostly up to 57.5 µM
Summary of the method: as §2

OV90 = test: as above; conditions: Gynecologic cancer cell panel viability, ATPlite luminescence, 48 h; series mostly up to 57.5 µM
Summary of the method: as §2

SKOV3 = test: as above; conditions: Gynecologic cancer cell panel viability, ATPlite luminescence, 48 h; series mostly up to 57.5 µM
Summary of the method: as §2

Tov-21-G = test: as above; conditions: Gynecologic cancer cell panel viability, ATPlite luminescence, 48 h; series mostly up to 57.5 µM
Summary of the method: as §2

Tov112D = test: as above; conditions: Gynecologic cancer cell panel viability, ATPlite luminescence, 48 h; series mostly up to 57.5 µM
Summary of the method: as §2

PA-1 = test: as above; conditions: Gynecologic cancer cell panel viability, ATPlite luminescence, 48 h; series mostly up to 57.5 µM
Summary of the method: as §2

NIH3T3 = test: qHTS assay to identify novel small-molecules to repurpose for Merkel cell carcinoma treatment (AID 1296009); conditions: MCC and control cell lines, CellTiter-Glo viability, 72 h; at 44.8 µM (top of the series) unless noted; note: nearly all actives have a fitted effect of over 60% in size
Summary of the method: as §1
% is set by controls: 0 for no effect and ±100 for the full control effect; potency is the fitted concentration of half-maximal effect.

CC(C)c1c(C(=O)Nc2ccccc2)c(-c2ccccc2)c(-c2ccc(F)cc2)n1CC[C@@H](O)C[C@@H](O)CC(=O)O
inactive: Potency (C33A) | Potency (CAOV3) | Potency (CASKI) | Potency (Es-2) | Potency (HeLa) | Potency (Hek293T) | Potency (JEG-3) | Potency (OV90) | Potency (SKOV3) | Potency (Tov-21-G) | Potency (Tov112D)
active: Potency (MCC-13) 23.7 µM | Potency (MCC-26) 23.7 µM | Potency (MKL-1) 3.35 µM | Potency (MKL-2) 2.66 µM | Potency (UISO) 10.6 µM | Potency (WaGa) 7.5 µM

CC[N+](CC)(CC)CCOc1ccc(/C=C/c2ccccc2)cc1
active: Potency (MKL-1) 2.99 µM | Potency (MKL-2) 1.68 µM | Potency (UISO) 1.19 µM | Potency (WaGa) 1.88 µM | Potency (C33A) 14.1 µM | Potency (CAOV3) 10 µM | Potency (JEG-3) 31.6 µM | Potency (OV90) 17.8 µM | Potency (PA-1) 2.51 µM | Potency (SKOV3) 10 µM | Potency (Tov-21-G) 25.1 µM
inactive: Potency (MCC-13) | Potency (MCC-26)

CCN(CC)CCOC(=O)C1(C2CCCCC2)CCCCC1
inactive: Potency (MCC-13) | Potency (MCC-26) | Potency (MKL-1) | Potency (MKL-2) | Potency (UISO) | Potency (WaGa) | Potency (C33A) | Potency (CAOV3) | Potency (CASKI) | Potency (Es-2) | Potency (HeLa) | Potency (Hek293T) | Potency (JEG-3) | Potency (OV90) | Potency (PA-1) | Potency (SKOV3) | Potency (Tov-21-G) | Potency (Tov112D)

C#CCN(C)Cc1ccccc1
inactive: Potency (MCC-13) | Potency (MCC-26) | Potency (MKL-1) | Potency (MKL-2) | Potency (UISO) | Potency (WaGa) | Potency (C33A) | Potency (CASKI) | Potency (Es-2) | Potency (HeLa) | Potency (Hek293T) | Potency (JEG-3) | Potency (OV90) | Potency (PA-1) | Potency (SKOV3) | Potency (Tov-21-G) | Potency (Tov112D)

CC(CN(C)C)CN1c2ccccc2CCc2ccccc21 (stereo unspecified)
inactive: Potency (MCC-13) | Potency (MCC-26) | Potency (MKL-1) | Potency (UISO) | Potency (WaGa) | Potency (C33A) | Potency (CAOV3) | Potency (Es-2) | Potency (HeLa) | Potency (Hek293T) | Potency (JEG-3) | Potency (PA-1) | Potency (SKOV3) | Potency (Tov-21-G) | Potency (Tov112D)

Cc1cc(O)cc2c1O[C@](C)(CCC[C@H](C)CCC[C@H](C)CCCC(C)C)CC2
inactive: Potency (MCC-13) | Potency (MCC-26) | Potency (MKL-1) | Potency (MKL-2) | outcome (NIH3T3) | Potency (UISO) | Potency (WaGa) | Potency (C33A) | Potency (CASKI) | Potency (Es-2) | Potency (HeLa) | Potency (Hek293T) | Potency (JEG-3) | Potency (OV90) | Potency (PA-1) | Potency (SKOV3) | Potency (Tov-21-G) | Potency (Tov112D)

CN1CCN(C2Cc3ccccc3Sc3ccc(Cl)cc32)CC1 (stereo unspecified)
active: Potency (MKL-1) 26.6 µM | Potency (MKL-2) 26.6 µM | Potency (UISO) 23.7 µM | Potency (WaGa) 23.7 µM
inactive: Potency (MCC-13) | Potency (MCC-26) | Potency (C33A) | Potency (CASKI) | Potency (Es-2) | Potency (HeLa) | Potency (Hek293T) | Potency (JEG-3) | Potency (PA-1) | Potency (Tov-21-G) | Potency (Tov112D)

O=C(CCCN1CCN(c2ccccn2)CC1)c1ccc(F)cc1
inactive: Potency (MCC-13) | Potency (MCC-26) | Potency (MKL-1) | Potency (MKL-2) | Potency (WaGa) | Potency (C33A) | Potency (CAOV3) | Potency (CASKI) | Potency (Es-2) | Potency (HeLa) | Potency (Hek293T) | Potency (JEG-3) | Potency (OV90) | Potency (PA-1) | Potency (SKOV3) | Potency (Tov-21-G) | Potency (Tov112D)

CC(=O)NC(Cc1ccccc1)C(=O)O (stereo unspecified)
inactive: Potency (MCC-13) | Potency (MCC-26) | Potency (MKL-1) | Potency (MKL-2) | Potency (UISO) | Potency (WaGa) | Potency (C33A) | Potency (CAOV3) | Potency (CASKI) | Potency (Es-2) | Potency (HeLa) | Potency (Hek293T) | Potency (JEG-3) | Potency (OV90) | Potency (PA-1) | Potency (SKOV3) | Potency (Tov-21-G) | Potency (Tov112D)

O=C1N=C(O)CN1/N=C/c1ccc(-c2ccc([N+](=O)[O-])cc2)o1
inactive: Potency (MCC-13) | Potency (MCC-26) | Potency (MKL-1) | Potency (MKL-2) | Potency (UISO) | Potency (WaGa) | Potency (C33A) | Potency (CAOV3) | Potency (CASKI) | Potency (Es-2) | Potency (HeLa) | Potency (Hek293T) | Potency (JEG-3) | Potency (OV90) | Potency (PA-1) | Potency (SKOV3) | Potency (Tov-21-G) | Potency (Tov112D)

CC(=O)Nc1ccc(/C=N/NC(N)=S)cc1
inactive: Potency (MCC-13) | Potency (MCC-26) | Potency (MKL-1) | Potency (MKL-2) | Potency (UISO) | Potency (WaGa) | Potency (C33A) | Potency (CAOV3) | Potency (CASKI) | Potency (Es-2) | Potency (HeLa) | Potency (Hek293T) | Potency (JEG-3) | Potency (OV90) | Potency (PA-1) | Potency (Tov-21-G) | Potency (Tov112D)

C[C@](N)(Cc1ccc(O)cc1)C(=O)O
inactive: activity change, negative = cytotoxicity (MCC-13) 6.34% [at 4.84 µM] | activity change, negative = cytotoxicity (MCC-26) 5.04% [at 4.84 µM] | activity change, negative = cytotoxicity (MKL-1) -2.87% [at 4.84 µM] | activity change, negative = cytotoxicity (MKL-2) 7.48% [at 4.84 µM] | outcome (NIH3T3) inactive [at 4.96 µM] | activity change, negative = cytotoxicity (UISO) 17.6% [at 4.84 µM] | activity change, negative = cytotoxicity (WaGa) -0.23% [at 4.84 µM] | activity change, negative = cytotoxicity (C33A) 11.8% [at 6.55 µM] | activity change, negative = cytotoxicity (CAOV3) 1.31% [at 6.55 µM] | activity change, negative = cytotoxicity (CASKI) 2.23% [at 6.55 µM] | activity change, negative = cytotoxicity (Es-2) -8.81% [at 6.55 µM] | activity change, negative = cytotoxicity (HeLa) 0.756% [at 6.55 µM] | activity change, negative = cytotoxicity (Hek293T) -0.946% [at 6.55 µM] | activity change, negative = cytotoxicity (JEG-3) 2.69% [at 6.55 µM] | activity change, negative = cytotoxicity (OV90) 0.672% [at 6.55 µM] | activity change, negative = cytotoxicity (PA-1) 12.1% [at 6.55 µM] | activity change, negative = cytotoxicity (Tov-21-G) -3.06% [at 6.55 µM] | activity change, negative = cytotoxicity (Tov112D) 0.865% [at 6.55 µM]

COc1ccc2cc1Oc1ccc(cc1)C[C@H]1c3c(cc4c(c3Oc3cc5c(cc3OC)CCN(C)[C@@H]5C2)OCO4)CCN1C
10 µM (active) and inactive: Potency (OV90)
inactive: Potency (MCC-13) | Potency (C33A) | Potency (CASKI) | Potency (Es-2) | Potency (HeLa) | Potency (Hek293T) | Potency (JEG-3) | Potency (Tov-21-G) | Potency (Tov112D)
active: Potency (MKL-1) 23.7 µM | Potency (MKL-2) 3.35 µM | Potency (WaGa) 18.8 µM | Potency (PA-1) 28.2 µM

CC(=O)OCC(=O)[C@@]1(O)CC[C@H]2[C@@H]3CCC4=CC(=O)CC[C@]4(C)[C@H]3C(=O)C[C@@]21C
inactive: Potency (C33A) | Potency (CASKI) | Potency (Es-2) | Potency (HeLa) | Potency (Hek293T) | Potency (JEG-3) | Potency (OV90) | Potency (PA-1) | Potency (SKOV3) | Potency (Tov-21-G) | Potency (Tov112D)

— PubChem BioAssay (NCATS)
